The text below walks through data of PubChem BioAssay (EPA / NIEHS).

Several values for one entry are separate records, joined by “and”; a condition that tells them apart may be missing. Equal values may be shown once. Inconclusive results are not listed. Activity calls are given as the source filed them. The calls were made as follows: active = hit-call score of the fitted dose curve at least 0.9, where 1 is the maximum; inconclusive = response in the unintended direction; inactive = score below 0.9.

Sequence of Glucocorticoid receptor (Homo sapiens) (P04150 whole entry, looked up): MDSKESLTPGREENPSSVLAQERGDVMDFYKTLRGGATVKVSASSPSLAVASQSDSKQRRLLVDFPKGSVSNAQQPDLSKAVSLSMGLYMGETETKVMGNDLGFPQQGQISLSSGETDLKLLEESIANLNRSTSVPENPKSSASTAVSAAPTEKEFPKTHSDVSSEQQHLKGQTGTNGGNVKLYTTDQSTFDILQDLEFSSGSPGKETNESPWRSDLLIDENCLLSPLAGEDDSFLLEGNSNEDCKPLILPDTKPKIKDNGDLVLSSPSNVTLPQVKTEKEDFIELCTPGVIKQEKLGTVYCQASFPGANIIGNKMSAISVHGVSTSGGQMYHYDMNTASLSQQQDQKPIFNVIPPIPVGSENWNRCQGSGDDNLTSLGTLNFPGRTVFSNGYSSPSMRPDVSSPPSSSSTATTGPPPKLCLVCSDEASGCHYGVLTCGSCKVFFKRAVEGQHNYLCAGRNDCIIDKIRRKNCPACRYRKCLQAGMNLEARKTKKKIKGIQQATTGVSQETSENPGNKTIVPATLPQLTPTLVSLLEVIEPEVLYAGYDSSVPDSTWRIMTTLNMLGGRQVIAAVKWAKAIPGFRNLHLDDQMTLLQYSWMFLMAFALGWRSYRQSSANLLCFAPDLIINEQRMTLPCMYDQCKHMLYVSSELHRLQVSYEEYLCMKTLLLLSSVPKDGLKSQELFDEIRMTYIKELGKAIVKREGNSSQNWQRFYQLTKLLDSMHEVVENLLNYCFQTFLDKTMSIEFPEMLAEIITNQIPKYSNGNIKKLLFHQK
Sequence of PGR (gene 5241) (P06401 whole entry, looked up): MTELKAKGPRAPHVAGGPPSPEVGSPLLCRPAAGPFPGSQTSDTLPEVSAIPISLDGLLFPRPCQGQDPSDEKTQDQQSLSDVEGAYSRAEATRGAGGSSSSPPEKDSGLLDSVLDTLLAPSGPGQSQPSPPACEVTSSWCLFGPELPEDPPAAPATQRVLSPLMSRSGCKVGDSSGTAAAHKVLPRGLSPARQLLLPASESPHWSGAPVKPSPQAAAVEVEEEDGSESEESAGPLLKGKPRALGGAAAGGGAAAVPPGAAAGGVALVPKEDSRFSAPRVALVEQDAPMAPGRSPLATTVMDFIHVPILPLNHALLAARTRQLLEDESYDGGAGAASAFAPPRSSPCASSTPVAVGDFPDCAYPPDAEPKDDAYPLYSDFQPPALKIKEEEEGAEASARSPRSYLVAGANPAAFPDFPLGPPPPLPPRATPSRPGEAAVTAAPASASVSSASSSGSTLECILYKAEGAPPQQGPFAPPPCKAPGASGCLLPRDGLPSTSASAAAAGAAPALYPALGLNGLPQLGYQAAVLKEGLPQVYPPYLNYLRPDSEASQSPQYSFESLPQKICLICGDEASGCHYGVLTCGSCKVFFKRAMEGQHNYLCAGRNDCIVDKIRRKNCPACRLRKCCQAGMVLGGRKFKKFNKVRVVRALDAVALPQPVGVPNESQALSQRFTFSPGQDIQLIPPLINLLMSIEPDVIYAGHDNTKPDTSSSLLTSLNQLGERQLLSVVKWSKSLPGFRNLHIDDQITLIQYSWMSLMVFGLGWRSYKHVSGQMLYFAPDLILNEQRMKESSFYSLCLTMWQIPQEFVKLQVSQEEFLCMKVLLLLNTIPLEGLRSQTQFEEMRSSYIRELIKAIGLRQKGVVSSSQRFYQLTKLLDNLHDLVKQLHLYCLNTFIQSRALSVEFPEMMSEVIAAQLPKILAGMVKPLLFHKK
Sequence of human Peroxisome Proliferator-activated Receptor alpha (PPARa), PPARA (gene 5465) (Q07869 whole entry, looked up): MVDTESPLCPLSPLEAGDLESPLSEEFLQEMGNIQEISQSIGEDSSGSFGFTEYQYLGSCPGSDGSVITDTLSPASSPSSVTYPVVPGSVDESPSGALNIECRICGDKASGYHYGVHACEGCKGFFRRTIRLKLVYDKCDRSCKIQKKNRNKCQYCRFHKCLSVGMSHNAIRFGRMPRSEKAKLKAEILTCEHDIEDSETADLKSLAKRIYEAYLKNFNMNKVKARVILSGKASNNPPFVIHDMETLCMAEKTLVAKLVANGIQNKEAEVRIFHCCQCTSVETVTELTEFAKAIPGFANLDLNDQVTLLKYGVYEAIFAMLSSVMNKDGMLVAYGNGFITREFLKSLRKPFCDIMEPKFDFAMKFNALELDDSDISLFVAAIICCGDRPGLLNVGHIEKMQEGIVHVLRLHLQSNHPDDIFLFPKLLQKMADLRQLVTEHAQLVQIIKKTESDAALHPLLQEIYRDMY

For the first experiment, the target named is human Peroxisome Proliferator-activated Receptor alpha (PPARa), PPARA (gene 5465) (UniProt Q07869). Description: NVS_NR_hPPARa: NovaScreen (NVS) Nuclear Receptor Binding Assay for human Peroxisome Proliferator-activated Receptor alpha (PPARa) (AID 2283359).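 Also: activity means loss of TR-FRET signal versus DMSO baseline.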 The procedure, abridged:
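Cell-free TR-FRET binding assay with extracted PPARα protein, read 1 h after dosing. Primary screen in duplicate at 25 uM, with actives retested in concentration series. Loss of signal versus DMSO.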
In the case of `C=CCc1ccc(OC)cc1`, the outcome was inactive.

Consider `CCCCCCCCSC(=O)Oc1cc(Cl)nnc1-c1ccccc1`, for which the outcome was inactive.

Regarding `CCCCCCCCc1ccc(O)cc1`, the molecule was classed as inactive. On the same count and under the same terms, with `O=C(O)C(F)(F)C(F)(F)C(F)(F)C(F)(F)C(F)(F)C(F)(F)F` the entry was “inactive”; with `CC(=O)C=C(C)C`, “inactive”.

The next experiment addresses PGR (gene 5241) (UniProt P06401). Description: NVS_NR_hPR: NovaScreen (NVS) Nuclear Receptor Binding Assay for human Progestron Receptor (PR) (AID 2283360).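 Also: active means loss of bound radioligand signal versus DMSO baseline.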 In a few lines: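 Cell-free radioligand binding using receptor protein extracted from T47D cells, read by scintillation counting 18 hours after dosing. Loss of signal relative to DMSO baseline indicates displacement; primary screen single concentration 25 uM in duplicate, actives followed in concentration series.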
Broadly, the AC50 is the concentration giving half of the maximal activity seen. `COC[C@H](C)N(C(=O)CCl)c1c(C)csc1C`: the half-maximal activity concentration (AC50) was 8.39 µM (active).

Turning to `N#CCc1ccc(Cl)cc1`, the call was inactive.

`Nc1cccc2ccccc12`: the result was inactive.

As for `C=CC(=O)N(C)C`, the call was inactive.

Consider `CC(C)(C)CC(C)(C)c1ccc(O)cc1`, for which the AC50 is 10.8 µM (active).

For a further experiment, the target named is Glucocorticoid receptor (Homo sapiens) (UniProt P04150). In words: NVS_NR_hGR: NovaScreen (NVS) Nuclear Receptor Binding Assay for human Glucocorticoid Receptor (GR) (AID 2283363).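 As to AC50: activity is loss of specific radioligand binding signal relative to DMSO.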 The procedure, abridged:
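Cell-free radioligand displacement assay on extracted human GR, read 16 h after dosing by filter-based scintillation counting. Screened in duplicate at 25 uM, then concentration series for actives; loss of signal versus DMSO baseline.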
`CC(C)(OO)c1ccccc1`: the molecule was called inactive. On the same count and under the same terms, under `Cn1sc(Cl)cc1=O` stands “inactive”. As for `CC(C)(C)CC(C)(C)c1ccc(O)cc1`, the AC50 is 4.67 µM (active) and 15.9 µM (active) and 7.33 µM (active).
